PubChem BioAssay (EPA / NIEHS)
Records with an inconclusive call do not appear. Calls of active or inactive are those of the source. The calls were made as follows, unless noted: active = hit-call score of the fitted dose curve at least 0.9, where 1 is the maximum; inactive = score below 0.9.

Columns and labels:
[1] = BSK_LPS_PGE2: BioMAP Diversity Plus: LPS Assay for Prostaglandin E2 (PGE2) Biomarker Activity (AID 2283082); conditions: primary human HUVEC with PBMC; actives raise or lower the signal;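 as to AC50: secreted prostaglandin E2 measured by ELISA in LPS-stimulated co-culture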
Outline: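 HUVEC plus human PBMC co-culture stimulated with LPS; secreted PGE2 quantified by ELISA 24 h after chemical dosing. Activity fitted bidirectionally against DMSO baseline; parallel SRB staining (0.1% SRB after 10% TCA fixation, 560 nm) flags overt cytotoxicity.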

[2] = read-out: Macrophage colony-stimulating factor (MCSF), CSF1 (gene 1435); experiment: BSK_LPS_MCSF: BioMAP Diversity Plus: LPS Assay for Macrophage colony-stimulating factor (MCSF) Biomarker Activity (AID 2283083); conditions: primary human HUVEC with PBMC; actives raise or lower the signal
Outline: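 Bidirectional fit versus DMSO of ELISA-measured M-CSF in co-cultured human umbilical vein endothelial cells and PBMC, sampled 24 h after dosing.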

[3] = read-out: Tissue Factor, F3 (gene 2152); experiment: BSK_LPS_TissueFactor: BioMAP Diversity Plus: LPS Assay for Tissue Factor Biomarker Activity (AID 2283084); conditions: primary human HUVEC with PBMC; actives raise or lower the signal
Outline: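 Read-out: CD142 ELISA, 24 h. System: LPS-driven human endothelial/PBMC co-culture. Analysis: up- or down-signal fitted against DMSO.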

[4] = read-out: Vascular cell adhesion molecule 1 (VCAM1), VCAM1 (gene 7412); experiment: BSK_LPS_VCAM1: BioMAP Diversity Plus: LPS Assay for Vascular cell adhesion molecule 1 (VCAM1) Biomarker Activity (AID 2283086); conditions: primary human HUVEC with PBMC; actives raise or lower the signal
Outline: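 Human umbilical vein endothelial cells co-cultured with PBMC and stimulated with LPS; VCAM-1 measured by ELISA 24 h after dosing. Bidirectional curve fitting against DMSO baseline; cytotoxicity tracked in parallel by SRB total-protein staining.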

CD38, CD38 (gene 952) = experiment: BSK_SAg_CD38: BioMAP Diversity Plus: SAg Assay for CD38 Biomarker Activity (AID 2283087); conditions: primary human HUVEC with PBMC; actives raise or lower the signal
Outline: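 Human HUVEC plus PBMC co-culture stimulated with superantigen; CD38 measured by ELISA 24 h after chemical dosing. Fluorescence read-out, bidirectional fit against DMSO; cytotoxicity tracked in parallel by SRB and Alamar Blue.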

CD40, CD40 (gene 958) = experiment: BSK_SAg_CD40: BioMAP Diversity Plus: SAg Assay for CD40 Biomarker Activity (AID 2283088); conditions: primary human HUVEC with PBMC; actives raise or lower the signal
Outline: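 Endpoint derived by fitting increases or decreases versus DMSO controls. CD40 is detected by fluorescence ELISA in a human vascular co-culture of endothelium and PBMC at 24 h.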

CD69, CD69 (gene 969) = experiment: BSK_SAg_CD69: BioMAP Diversity Plus: SAg Assay for CD69 Biomarker Activity (AID 2283089); conditions: primary human HUVEC with PBMC; actives raise or lower the signal;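 as to AC50: cell surface CD69 protein quantified by ELISA with fluorescence detection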
Outline: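 HUVEC co-cultured with PBMC were dosed with chemical, and CD69 was measured by ELISA with fluorescence read-out 24 h later. Bidirectional curve fitting used DMSO as negative control and activity baseline.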

[5] = read-out: Monocyte Chemoattractant Protein-1 (MCP1), CCL2 (gene 6347); experiment: BSK_SAg_MCP1: BioMAP Diversity Plus: SAg Assay for Monocyte Chemoattractant Protein-1 (MCP1) Biomarker Activity (AID 2283090); conditions: primary human HUVEC with PBMC; actives raise or lower the signal
Outline: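 MCP-1 levels in the endothelial–PBMC SAg co-culture were quantified by ELISA at 24 h post-dosing; both increases and decreases versus DMSO scored. Cytotoxicity monitored by SRB total protein in parallel cultures.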

[6] = read-out: E-selectin (Homo sapiens) (UniProt P16581); experiment: BSK_SAg_Eselectin: BioMAP Diversity Plus: SAg Assay for Eselectin Biomarker Activity (AID 2283091); conditions: primary human HUVEC with PBMC; actives raise or lower the signal
Outline: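 Endpoint values derive from bidirectional fitting relative to DMSO, using ELISA-measured E-selectin in a human vascular co-culture (umbilical vein endothelium plus PBMC) sampled 24 h after dosing.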

[7] = BSK_SAg_PBMCCytotoxicity: PBMC Cytotoxicity Assessment in the BioMAP Diversity Plus: SAg Assay (AID 2283093); conditions: primary human HUVEC with PBMC;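 also: PBMC viability measured as Alamar Blue reduction fluorescence at 546/580 nm; fitted both ways against DMSO so a hit may be loss or gain of signal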;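 as to AC50: PBMC superantigen activated with SEB plus TSST-1 one hour after compound addition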
Outline: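 Human umbilical vein endothelial cells co-cultured with PBMC; PBMC (75,000/well) pre-treated with compound 1 h, then activated with SEB and TSST-1 (20 ng/mL final each) for 90 h. Alamar Blue added 6 h, fluorescence 546/580 nm; bidirectional fit versus DMSO.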

[8] = read-out: Interleukin-8 (IL8), CXCL8 (gene 3576); experiment: BSK_SAg_IL8: BioMAP Diversity Plus: SAg Assay for Interleukin-8 (IL8) Biomarker Activity (AID 2283094); conditions: primary human HUVEC with PBMC; actives raise or lower the signal
Outline: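 Human umbilical vein endothelial cells co-cultured with PBMC, stimulated with superantigen; IL-8 measured by ELISA 24 h after chemical dosing. Bidirectional fitting versus DMSO; SRB staining in parallel cultures tracks cytotoxicity.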

[9] = BSK_SAg_Proliferation: Cell Proliferation Assessment in the BioMAP Diversity Plus: SAg Assay (AID 2283095); conditions: primary human HUVEC with PBMC
Outline: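 Human umbilical vein endothelial cells co-cultured with PBMC; sulforhodamine B total-protein staining (0.1% SRB after 10% TCA fixation, absorbance 560 nm) at 96 h in sub-confluent culture. Fitted bidirectionally against DMSO.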

[10] = BSK_SAg_SRB: Viability Assessment in the BioMAP Diversity Plus: SAg Assay (AID 2283096); conditions: primary human HUVEC with PBMC;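 also: cells read one day after compound addition; hits may be either gain or loss of signal compared with DMSO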
Outline: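 Endothelial/PBMC primary human co-culture; compound 24 h; fix 10% TCA, stain 0.1% SRB, A560; protein content as cytotoxicity proxy; bidirectional curve fit, DMSO = baseline.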

[11] = read-out: Tumor necrosis factor (Homo sapiens) (UniProt P01375); experiment: BSK_LPS_TNFa: BioMAP Diversity Plus: LPS Assay for Tumour Necrosis Factor alpha (TNFa) Biomarker Activity (AID 2283085); conditions: primary human HUVEC with PBMC; actives raise or lower the signal
Outline: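 Human umbilical vein endothelial cells co-cultured with PBMC and stimulated with LPS. TNFa was measured by ELISA 24 h after chemical dosing, fitted bidirectionally relative to DMSO.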

[12] = target: human CYP19A1, CYP19A1 (gene 1588) (UniProt P11511); experiment: NVS_ADME_hCYP19A1: NovaScreen (NVS) CYP450-related Enzyme Activity (ADME) Assay for human CYP19A1 (AID 2283098; active = hit-call score of the fitted dose curve at least 0.9, where 1 is the maximum;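 as to AC50: potency for inhibitors seen as loss of fluorescent enzyme signal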)
Chain of human CYP19A1, CYP19A1 (gene 1588) (P11511 whole entry, looked up): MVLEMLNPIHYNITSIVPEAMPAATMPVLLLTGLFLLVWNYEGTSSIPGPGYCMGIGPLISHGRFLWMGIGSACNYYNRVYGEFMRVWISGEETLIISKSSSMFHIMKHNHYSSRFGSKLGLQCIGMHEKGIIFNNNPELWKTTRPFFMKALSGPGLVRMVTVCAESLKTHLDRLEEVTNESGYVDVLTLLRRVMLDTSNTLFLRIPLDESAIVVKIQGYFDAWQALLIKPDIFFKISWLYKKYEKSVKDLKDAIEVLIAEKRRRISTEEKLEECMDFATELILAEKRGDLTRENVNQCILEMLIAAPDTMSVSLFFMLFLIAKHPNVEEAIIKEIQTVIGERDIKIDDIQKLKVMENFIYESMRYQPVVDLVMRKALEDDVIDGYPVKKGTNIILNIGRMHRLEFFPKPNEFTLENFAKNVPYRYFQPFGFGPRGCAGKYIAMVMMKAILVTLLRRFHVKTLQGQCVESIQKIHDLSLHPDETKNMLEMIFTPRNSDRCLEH
Outline: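 Cell-free enzyme assay with recombinant protein and a specific fluorogenic substrate, read by fluorescence intensity 0.5 h after dosing. Primary screen ran in duplicate at 10 uM; actives were retested in concentration series. Loss of signal versus acetonitrile baseline.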

[13] = target: human CYP2D6, CYP2D6 (gene 1565) (UniProt P10635); experiment: NVS_ADME_hCYP2D6: NovaScreen (NVS) CYP450-related Enzyme Activity (ADME) Assay for human CYP2D6 (AID 2283107; active = hit-call score of the fitted dose curve at least 0.9, where 1 is the maximum)
Chain of human CYP2D6, CYP2D6 (gene 1565) (P10635 whole entry, looked up): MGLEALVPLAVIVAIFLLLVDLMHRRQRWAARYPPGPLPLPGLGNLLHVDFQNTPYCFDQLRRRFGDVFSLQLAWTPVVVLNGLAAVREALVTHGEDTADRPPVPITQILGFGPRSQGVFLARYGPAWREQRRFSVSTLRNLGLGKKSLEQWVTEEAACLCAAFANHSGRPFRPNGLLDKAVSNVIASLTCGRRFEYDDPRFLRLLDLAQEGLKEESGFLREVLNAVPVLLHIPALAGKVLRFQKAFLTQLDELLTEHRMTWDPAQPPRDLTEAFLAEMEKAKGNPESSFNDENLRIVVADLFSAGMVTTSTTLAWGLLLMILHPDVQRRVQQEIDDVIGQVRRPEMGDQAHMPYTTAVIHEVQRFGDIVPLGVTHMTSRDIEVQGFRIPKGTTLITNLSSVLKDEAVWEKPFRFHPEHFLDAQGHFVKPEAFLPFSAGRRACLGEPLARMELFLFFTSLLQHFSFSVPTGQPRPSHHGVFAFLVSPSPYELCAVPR
Outline: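 Biochemical fluorescence assay, insect-cell-derived enzyme. Read at 1 h; inhibition taken from loss of signal against acetonitrile. Screened at 10 uM in duplicate, with concentration series for actives.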

[14] = target: human CYP2C9, CYP2C9 (gene 1559) (UniProt P11712); experiment: NVS_ADME_hCYP2C9: NovaScreen (NVS) CYP450-related Enzyme Activity (ADME) Assay for human CYP2C9 (AID 2283108; active = hit-call score of the fitted dose curve at least 0.9, where 1 is the maximum)
Chain of human CYP2C9, CYP2C9 (gene 1559) (P11712 whole entry, looked up): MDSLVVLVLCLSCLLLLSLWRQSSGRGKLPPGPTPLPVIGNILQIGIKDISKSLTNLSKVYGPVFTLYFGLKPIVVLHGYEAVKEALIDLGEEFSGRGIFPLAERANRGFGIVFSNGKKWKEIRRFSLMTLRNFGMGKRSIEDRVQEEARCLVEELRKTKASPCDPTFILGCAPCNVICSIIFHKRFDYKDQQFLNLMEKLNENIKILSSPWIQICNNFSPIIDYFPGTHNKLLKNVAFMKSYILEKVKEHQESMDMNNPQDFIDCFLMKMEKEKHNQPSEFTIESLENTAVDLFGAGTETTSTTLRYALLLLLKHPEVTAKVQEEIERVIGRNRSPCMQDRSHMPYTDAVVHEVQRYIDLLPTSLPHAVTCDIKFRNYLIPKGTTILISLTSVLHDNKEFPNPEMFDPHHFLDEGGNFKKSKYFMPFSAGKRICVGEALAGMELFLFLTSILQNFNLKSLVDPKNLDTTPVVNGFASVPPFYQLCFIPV
Outline: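 Cell-free assay of recombinant human CYP2C9 produced in Sf9 cells, with enzyme activity read by fluorescence intensity 0.75 h after compound addition. Loss of signal versus an acetonitrile negative control indicates inhibition. Primary screen used 10 uM in duplicate; actives were retested in concentration series.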

Measured: AC50

Chain of E-selectin (Homo sapiens) (P16581 whole entry, looked up): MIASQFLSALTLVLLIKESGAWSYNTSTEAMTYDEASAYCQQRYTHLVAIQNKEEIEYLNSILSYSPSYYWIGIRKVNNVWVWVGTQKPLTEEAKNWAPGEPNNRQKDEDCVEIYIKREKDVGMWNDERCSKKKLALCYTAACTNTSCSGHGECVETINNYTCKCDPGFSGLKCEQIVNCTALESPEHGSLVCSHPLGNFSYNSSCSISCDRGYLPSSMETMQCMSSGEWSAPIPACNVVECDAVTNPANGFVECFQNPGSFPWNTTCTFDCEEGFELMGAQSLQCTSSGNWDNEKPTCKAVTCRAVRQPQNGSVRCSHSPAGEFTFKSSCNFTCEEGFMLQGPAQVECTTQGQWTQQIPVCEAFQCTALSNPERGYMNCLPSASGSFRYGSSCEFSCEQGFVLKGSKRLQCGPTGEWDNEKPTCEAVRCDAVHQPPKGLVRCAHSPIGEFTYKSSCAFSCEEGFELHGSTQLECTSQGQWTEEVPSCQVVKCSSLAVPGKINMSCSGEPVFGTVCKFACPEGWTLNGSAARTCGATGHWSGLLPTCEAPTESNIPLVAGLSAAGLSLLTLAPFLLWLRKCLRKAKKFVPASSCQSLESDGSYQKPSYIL
Chain of Tumor necrosis factor (Homo sapiens) (P01375 whole entry, looked up): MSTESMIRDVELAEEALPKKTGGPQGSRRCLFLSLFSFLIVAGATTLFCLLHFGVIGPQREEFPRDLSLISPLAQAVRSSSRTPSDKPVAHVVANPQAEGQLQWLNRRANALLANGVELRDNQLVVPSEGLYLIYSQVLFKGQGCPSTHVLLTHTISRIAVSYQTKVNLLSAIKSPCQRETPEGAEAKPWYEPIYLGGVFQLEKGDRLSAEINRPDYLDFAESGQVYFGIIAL

O=CN1CCOCC1
not listed: [11] | [12] | [13] | [14]
inactive: all other assays above

CCCCCC(C=O)=Cc1ccccc1
active: [1] 34 µM | [2] 33.3 µM | [4] 30.4 µM | [7] 31 µM | [9] 33.1 µM
not listed: [12] | [13] | [14]
inactive: all other assays above

c1ccc(Oc2ccccc2)cc1
not listed: [11] | [12] | [13] | [14]
inactive: all other assays above

CN(C)C(=O)Nc1ccc(Oc2ccc(Cl)cc2)cc1
active: [1] 5.86 µM
not listed: [11] | [12] | [13] | [14]
inactive: all other assays above

CN1C(=O)c2ccccc2C1=O
inactive: [12]

CCCCC(CC)COC(C)=O (stereo not drawn)
active: [13] 5 µM

c1ccc2cc(Nc3ccc(Nc4ccc5ccccc5c4)cc3)ccc2c1
not listed: [11] | [12] | [13] | [14]
inactive: all other assays above

CCCCCCC(=O)c1ccccc1
active: [12] 5.7 µM

CC(C)(N=C=O)c1cccc(C(C)(C)N=C=O)c1
not listed: [7] | [11] | [12] | [13] | [14]
inactive: all other assays above

O=C1OC2(c3ccccc31)c1ccc(O)c(Br)c1Oc1c2ccc(O)c1Br
active: [1] 11.1 µM | [2] 20 µM | [3] 20 µM | [4] 20 µM | CD38, CD38 (gene 952) 20 µM | CD40, CD40 (gene 958) 28.8 µM | CD69, CD69 (gene 969) 20 µM | [5] 20 µM | [6] 26 µM | [9] 8.3 µM
inactive: [7] | [8] | [10]

C[C@@H]1CCN(C(=O)[C@H](CCCN=C(N)N)NS(=O)(=O)c2cccc3c2NC[C@H](C)C3)[C@@H](C(=O)O)C1
not listed: [11] | [12] | [13] | [14]
inactive: all other assays above

CCCCCCOCCOCCO
active: [14] 0.238 µM

CC1(C)C2=CCCC(C)(C)[C@]23CC[C@H]1C3
active: [7] 35.6 µM | [9] 31.6 µM
not listed: [11] | [12] | [13] | [14]
inactive: all other assays above

CC(=O)C(C)O (stereo not drawn)
active: [13] 5 µM

C=C(C)C(=O)OCCOCCOCCOCCOC(=O)C(=C)C
active: [9] 23.9 µM
not listed: [11] | [12] | [13] | [14]
inactive: all other assays above

C=CC(C)(O)CCC=C(C)C (stereo not drawn)
not listed: [11] | [12] | [13] | [14]
inactive: all other assays above
